Bioassay records as filed in PubChem.
MITF act – activators of MITF-driven TRPM1 promoter activity in SK-MEL-5 cells; SK-MEL-5 TRPM1-promoter luciferase, 24 h; % of positive control, neutral wells = 0; activation, % at 12.5 µM; 300,000 compounds, 0.75% hits; AID 588334;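 active = mean activation of at least 80% with every replicate also reaching 80%; inconclusive = mean reaches 80% but some replicate falls short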;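 note: 0% = neutral control wells and 100% = parthenolide positive control wells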
esBAF inh – inhibitors of esBAF chromatin remodeling in mouse ES cells | 350,000 compounds, 2% hits | reporter increase, % at 12.5 µM | Bmi1-luciferase knock-in reporter, 24 h; 100% = twice the neutral-well signal | AID 602393; in the data active = activation above about 40%; inconclusive = no clear call, values can overlap the other calls;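 note: 0% = median of the plate's neutral control wells and 100% = double that signal; a rise in the Bmi1 reporter signal indicates esBAF inhibition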
Wnt bcat act – Wnt/beta-catenin pathway activation; Wnt/beta-catenin reporter cell assay, activator, plate reader; activation, % at 9.35 µM; 300,000 compounds, 1.2% hits; AID 743398; in the data active = activation above about 30%, passing the limit was not always enough; inconclusive = no clear call, values can overlap the other calls;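 note: 0% = neutral control wells and 100% = positive control wells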
GAA850 FXN act – frataxin GAA850 promoter activation. activation, % at 6 µM. HEK293 lucGAA850 FXN promoter luciferase reporter, 24 h; percent of 10 µM SAHA response. 360,000 compounds, 0.56% hits;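 active = activation above the average of all compounds screened plus 3 SD, cutoff fixed separately per campaign, cut at about 7.5% in these data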;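 note: 0% = DMSO wells and 100% = 10 µM SAHA wells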
AHR act – activators of human aryl hydrocarbon receptor. P35869. AHR-responsive luciferase reporter cells, luminescence. activation, % at 5 µM. 320,000 compounds, 2.5% hits; in the data active = activation above about 47%;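 note: 0% = vehicle wells and 100% = reference agonist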
Target sequence (P35869 whole entry, looked up): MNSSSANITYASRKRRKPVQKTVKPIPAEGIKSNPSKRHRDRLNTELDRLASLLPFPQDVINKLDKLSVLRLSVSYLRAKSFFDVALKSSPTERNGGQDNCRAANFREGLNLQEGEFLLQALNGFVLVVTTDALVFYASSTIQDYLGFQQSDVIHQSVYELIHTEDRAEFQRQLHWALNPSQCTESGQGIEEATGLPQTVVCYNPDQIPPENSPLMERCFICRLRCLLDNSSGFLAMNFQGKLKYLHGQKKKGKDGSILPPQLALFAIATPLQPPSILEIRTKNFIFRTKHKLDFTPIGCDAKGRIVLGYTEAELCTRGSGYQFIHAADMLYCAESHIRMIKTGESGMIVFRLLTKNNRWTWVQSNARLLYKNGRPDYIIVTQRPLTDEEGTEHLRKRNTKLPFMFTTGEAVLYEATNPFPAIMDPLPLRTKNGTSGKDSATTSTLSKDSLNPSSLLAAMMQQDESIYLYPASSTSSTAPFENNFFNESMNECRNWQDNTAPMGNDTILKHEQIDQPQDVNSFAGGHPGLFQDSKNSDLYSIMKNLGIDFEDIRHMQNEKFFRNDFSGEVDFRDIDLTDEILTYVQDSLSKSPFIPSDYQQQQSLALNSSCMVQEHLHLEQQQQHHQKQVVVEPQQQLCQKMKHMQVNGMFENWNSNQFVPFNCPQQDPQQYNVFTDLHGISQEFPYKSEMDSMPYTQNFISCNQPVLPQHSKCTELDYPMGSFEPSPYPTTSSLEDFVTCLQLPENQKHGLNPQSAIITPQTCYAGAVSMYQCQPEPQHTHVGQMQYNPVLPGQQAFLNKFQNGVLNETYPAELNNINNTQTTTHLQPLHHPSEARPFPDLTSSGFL
GAA30 FXN cntr – activates GAA30 frataxin promoter, counter-screen for GAA850 activators; shares compounds with GAA850 FXN act; HEK293 lucGAA30 FXN promoter luciferase, 24 h; DMSO = 0%, 5 µM ipriflavone = 100%; activation, % at 6 µM; 1,900 compounds, 66% hits; AID 588350;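 active = mean activation above the mean of solvent-only control wells plus 3 SD, cut at about 22% in these data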;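 note: counterscreen of GAA850 promoter hits where activity marks nonselective or luminescence artifacts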
GAA850 confirm – GAA850 FXN promoter activation confirmation | AID 588351 | 1,900 compounds, 86% hits | shares compounds with GAA850 FXN act | activation, % at 6 µM | HEK293 lucGAA850 FXN promoter luciferase reporter, 24 h; 100% = activation by SAHA;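 active = mean activation above a set limit taken from the primary screen, cut at about 8% in these data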;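 note: 0% = DMSO wells and 100% = 10 µM SAHA wells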
Starred values were filed as active, the others as inactive; ? = inconclusive; . = no result shown; ! = not active in a repeat. The list is not random: actives were taken first. Their share in the collection is about 4.2%.

SMILES | MITF act | esBAF inh | Wnt bcat act | GAA850 FXN act | AHR act | GAA30 FXN cntr | GAA850 confirm
Cc1ccc(S(=O)(=O)N2CC[C@@H]3[C@H](CO)Nc4ccc(-c5ccccc5F)cc4[C@@H]32)cc1 | . | -11 | . | . | . | . | .
C[C@@H]1CCCCO[C@H](CN(C)S(=O)(=O)c2cn(C)cn2)[C@@H](C)CN([C@@H](C)CO)C(=O)c2cc(NC(=O)Nc3ccc(F)cc3)ccc2O1 | . | -2 | . | . | . | . | .
CCN1CCN(c2cc3c(nn2)Oc2ccccc2N3C)CC1 | 82* | . | . | 8.4* | -3 | 140* | 42*
O=C(O)c1ccc(N/N=C/c2ccnc3ccccc23)cc1 | 80 | . | 1 | 9.3* | 23 | 93* | 32*
O=C(OC(C(=O)Nc1ccc(Cl)cc1C(F)(F)F)c1ccccc1)c1c(Cl)cccc1Cl (stereo unspecified) | -1 | . | -4 | 11* | -2 | 18 | 11*
O=[N+]([O-])c1ccc(Sc2ccncn2)c([N+](=O)[O-])c1 | . | . | -3 | 71* | . | -20 | 97*
O=C(Nc1nnc(SCc2ccc(F)cc2)s1)C1CC(=O)N(Cc2ccccc2)C1 (stereo unspecified) | -1 | 11 | 0 | 11* | 1 | 25* | 12*
CC1(C(=O)OCc2cc(=O)n3cc(Br)ccc3n2)CC1(Cl)Cl (stereo unspecified) | ? | 83* | 6 | 8.9* | 9 | 99* | 40*
CC(=O)c1ccc2c3c(cccc13)C(=O)N(CCc1ccccc1)C2=O | 28 | . | -2 | 7.8* | 72* | 112* | 45*
O=C(N/N=C/c1ccccn1)c1cc(-c2ccccc2)nc2ccccc12 | . | . | 0 | 7.7* | 30 | -118 | -37
O=C(NN=C1C2CC3CC(C2)CC1C3)c1cccs1 | 4 | 19 | . | 8.8* | 4 | 24* | 11*
C[C@@H]1CCCCO[C@H](CN(C)Cc2ccc(C(=O)O)cc2)[C@H](C)CN([C@H](C)CO)C(=O)c2cc(NC(=O)NC3CCCCC3)ccc2O1 | . | -3 | . | . | . | . | .
C[C@@H]1CN([C@H](C)CO)C(=O)c2cccc(NS(C)(=O)=O)c2O[C@H]1CN(C)C(=O)Nc1ccccc1 | . | 1 | . | . | . | . | .
C[C@H](CO)N1C[C@H](C)[C@H](CN(C)C(=O)C2CCCCC2)Oc2cc(-c3ccccc3)ccc2S1(=O)=O | . | 3 | . | . | . | . | .
Cc1cc(C)cc(-n2c(SC(C)C(=O)NCc3ccc4c(c3)OCO4)nc3ccccc3c2=O)c1 (stereo unspecified) | 2 | . | -1 | 8.7* | 8 | 24* | 8.2*
C[C@H](CO)N1C[C@H](C)[C@@H](CN(C)S(=O)(=O)c2ccccc2)Oc2ccc(NS(C)(=O)=O)cc2CC1=O | . | 2 | . | . | . | . | .
CCOC(=O)c1ccc(N2Cc3ccccc3C2=NC(=O)c2cccs2)cc1 | 112* | . | 21 | 9.3* | . | 53* | 23*
CCCCOC(=O)c1ccc(NC(=O)c2cnc3n(c2=O)CCS3)cc1 | -6 | . | . | 0 | 0 | . | .
c1ccc(C2=NN(c3ccccc3)CC2)cc1 | 88* | 46* | 50* | 7.7* | 28 | 108* | 30*
Cc1ccc(C)c(-c2ccc(=O)n(Cc3cccc(Br)c3)n2)c1 | -1 | -3 | -1 | 8.3* | 11 | 11 | 6
O=C(Cc1ccc(Br)cc1)N1CCCC1 | 3 | 2 | 1 | 2 | 3 | . | .
CC(C)(C)c1ccc(-c2nc(-c3ccncc3)no2)cc1 | 2 | -26 | -3 | 1 | -6 | . | .
O=C(/C=C/C=C/c1ccccc1)c1ccco1 | 16 | 5 | 40* | 9.5* | 1 | 106* | 44*
CCOc1ccc(Nc2nc3c(c(=O)[nH]2)CCCC3)cc1 | 28 | 14 | 19 | 2 | 23 | . | .
CCOC(=O)c1ccccc1NC(=O)Nc1ccc(OC)c(OC)c1 | -10 | 0 | . | 9.6* | -2 | 17 | 10*
SMILES | MITF act | esBAF inh | Wnt bcat act | GAA850 FXN act | AHR act | GAA30 FXN cntr | GAA850 confirm
CC(NC(=O)CSc1n[nH]c(N)n1)c1ccccc1 (stereo unspecified) | -8 | 7 | -1 | 2 | 1 | . | .
C=CCOc1ccc2c(c1)C(=NO)c1cc(OCC=C)ccc1-2 | 35 | 29 | -2 | 8.0* | -4 | 32* | 20*
CC(C)NC(=O)N(C)C[C@H]1Oc2cc(C#Cc3ccccn3)ccc2S(=O)(=O)N([C@H](C)CO)C[C@H]1C | . | -11 | . | . | . | . | .
C[C@@H]1CN([C@H](C)CO)C(=O)c2cc(C#CC3CC3)cnc2O[C@H]1CN(C)C(=O)c1ccccc1 | . | 3 | . | . | . | . | .
N#C/C(=C\c1ccc(N2CCOCC2)o1)c1ccccc1 | 87* | 94* | 1 | 12* | -1 | 139* | 45*
O=C1NC(c2ccncc2)Nc2ccccc21 (stereo unspecified) | 11 | -8 | . | 1 | 12 | . | .
C[C@@H]1CCCCO[C@@H](CN(C)C(=O)CCCN(C)C)[C@@H](C)CN([C@@H](C)CO)C(=O)c2cc(NC(=O)C3CCCCC3)ccc2O1 | . | -9 | . | . | . | . | .
CN(C)c1ccc2c(c1)[C@@H]1C[C@@H](CC(=O)NCc3ccc4c(c3)OCO4)O[C@@H](CO)[C@@H]1O2 | . | 2 | . | . | . | . | .
C[C@H](CO)N1C[C@H](C)[C@@H](CN(C)Cc2cccc(F)c2)OCc2ccccc2-c2ccccc2C1=O | . | -3 | . | . | . | . | .
CCOC(=O)C1=C(COC(=O)/C=C/c2ccccc2Cl)NC(=O)NC1C (stereo unspecified) | 35 | . | 1 | 8.0* | 2 | 49* | 19*
Cc1cccc(C)c1Nc1nnc(SCc2nc3ccccc3s2)s1 | 14 | . | . | 8.6* | 18 | 121* | 43*
Cc1ccc2nc(C(F)(F)F)c(C#N)c(N)c2c1 | -26 | -14 | -1 | 40* | 11 | 79* | 77*
Cc1cc(N2CCOCC2)ccc1/C=C1\SC(=O)N(C(C)C)C1=O | 59 | 2 | -4 | 1 | -2 | . | .
O=C(NCCc1ccc(Cl)cc1)C1CCC(CNc2c(N3CCCCC3)c(=O)c2=O)CC1 (stereo unspecified) | . | -4 | -3 | 16* | 2 | 28* | 5
C[C@H]1CCCCO[C@H](CN(C)C)[C@@H](C)CN([C@@H](C)CO)C(=O)c2cc(NS(=O)(=O)c3ccccc3)ccc2O1 | . | -6 | . | . | . | . | .
CO[C@H]1CC[C@H]2CCOc3ccc(C#N)cc3C(=O)N(C)C[C@@H](C)C(=O)N(C)C[C@@H]1O2 | . | 2 | . | . | . | . | .
Cc1nn(Cc2c(F)c(F)c(F)c(F)c2F)c(C)c1NC(=O)c1ccc(COc2ccccc2Cl)cc1 | -4 | 9 | . | -1 | . | . | .
CO[C@H]1CN(C)C(=O)c2cc(NC(=O)Nc3cccc(Cl)c3)ccc2OC[C@@H](C)NC[C@@H]1C | . | 3 | . | . | . | . | .
C[C@@H]1CN([C@H](C)CO)C(=O)c2cc(NC(=O)CCC(F)(F)F)ccc2O[C@@H](C)CCCCO[C@@H]1CN(C)C(=O)NC1CCCCC1 | . | -4 | . | . | . | . | .
CC(=O)Nc1ccc2c(c1)Cc1c-2cc(Br)c(N)c1Br | 13 | 24 | 8 | 7.6* | . | 63* | 28*
CCCc1cc(C(=O)Nc2cccc(C(C)=O)c2)no1 | 52 | 51* | 40* | 25* | 6 | 76* | 23*
